Records with an inconclusive call do not appear. A number with no mark means an inactive call. Calls of active or inactive are those of the source. Calls come from the whole dose curve; as a rule, active = well fitted cell-killing curve with a large enough effect; inconclusive = small, poorly fitted or top-dose-only effect, or effect the other way; inactive = flat fitted curve, though single readings scatter.
These molecules were tested on CAOV3 (assay: Primary qHTS to identify gynecologic anti-cancer compounds using libraries of approved drugs and bioactive compounds (AID 1345084; note: nearly all actives have a fitted effect of over 55% in size)). Conditions: Gynecologic cancer cell panel viability, ATPlite luminescence, 48 h; series mostly up to 57.5 µM; activity change, negative = cytotoxicity: at the top concentration.
Excerpt: National Center for Advancing Translational Sciences [NCATS] Assay Overview: Chemotherapeutic drug responses vary from cancer to cancer and from patient to patient. These variations could be caused by a number of factors including patient genomic background, tumor mutations, tumor heterogeneity, and aspects of drug treatment. Chemotherapeutic drug resistance is also a common issue and can lead to ineffective treatment and patient death. Here we have profiled the cell killing effects of thousands of compounds to characterize the responses in three gynecological cancers, identify cancer-selective compounds, and understand the diversity of responses to these compounds from pan-cancer suppressors to single cell line selective compounds. In this assay, we screened a 7,914 compound drug library that included approved drug and bioactive compounds in six ovarian, three cervical, and […] placental cancer cell lines using the ATPlite assay for cell viability. […] The cervical cancer cell lines included HeLa, Ca Ski, and C-33 A. The placental cancer cell lines included JEG-3. HEK 293T cells were used as the control cell line to determine the selectivity index. ATPlite is a luminescence based assay reliant on the conversion of a luciferase substrate to light in the presence of ATP. As a cytotoxic compound will suppress growth and decrease the number of cells, the concentration of ATP will decrease, and less light signal will be detected in the well.
Assay Protocol Summary: 1,000 cells in 4 uL of media were dispensed into white, solid bottom 1536-well plates using a Multidrop Combi (Thermo Scientific). The Assay plates were incubated for 16 hours at 37 C with 5% CO2 in assay plates, followed by the addition of 23 nL of DMSO or drug dissolved in DMSO. Each compound was assayed in five concentrations (0.092, 0.46, 2.3, 11.5, and 57.5 uM), using the automated Wako 1536 Pin Tool workstation and incubated at 37 C with 5% CO2 48 hours. 4 uL of ATPlite, the ATP monitoring reagent, was then added to the each well of the assay plates using the Multidrop Combi reagent dispenser followed by incubation for 15 minutes at room temperature. The resulting luminescence was measured using the ViewLux plate reader.
% is set by controls: 0 for no effect and ±100 for the full control effect; potency is the fitted concentration of half-maximal effect.

SMILES | activity change, negative = cytotoxicity | Potency
C/C(=C\C(=O)OCCCCCCCCC(=O)O)C[C@@H]1OC[C@H](C[C@@H]2O[C@H]2[C@@H](C)[C@H](C)O)[C@@H](O)[C@H]1O | -2.44% | 
O=C(O)Cc1cc(I)c(Oc2ccc(O)c(I)c2)c(I)c1 | -12.4% | 
C[C@]12CC[C@@H]3c4ccc(OC(=O)c5ccccc5)cc4CC[C@H]3[C@@H]1CC[C@@H]2O | 26.9% | 
O=C(OCc1ccccc1)c1ccc(O)cc1 | -13.1% | 
Nc1ccc(N=Nc2ccccc2)c(N)n1 | 0.191% | 
CCN(CC)CCOCCOC(=O)C(CC)(CC)c1ccccc1 | -3.75% | 
C=C1CC[C@H](O)CC1=C/C=C1\CCC[C@]2(C)[C@@H]([C@H](C)/C=C/[C@H](C)C(C)C)CC[C@@H]12 | 20.2% | 
COc1ccc(C[C@H](C)NC[C@@H](O)c2ccc(O)c(NC=O)c2)cc1 | -5.9% | 
CO[C@H]1C[C@@H]2CC[C@@H](C)[C@@](O)(O2)C(=O)C(=O)N2CCCC[C@H]2C(=O)O[C@H]([C@H](C)C[C@@H]2CC[C@@H](OC(=O)C(C)(CO)CO)[C@H](OC)C2)CC(=O)[C@H](C)/C=C(\C)[C@@H](O)[C@@H](OC)C(=O)[C@H](C)C[C@H](C)/C=C/C=C/C=C/1C | -4.42% | 
O=C(O)CCC(=O)c1ccc(-c2ccccc2)cc1 | -6.4% | 
CC1CC(OC(=O)C(O)c2ccccc2)CC(C)(C)C1 (configuration not stated) | -7.84% | 
O=C1c2ccccc2C(=O)c2c1ccc(O)c2O | -8.41% | 
C=C1[C@H](CO)[C@@H](O)C[C@@H]1n1cnc2c(=O)[nH]c(N)nc21 | 27% | 
CC(C)(C)c1ccc(CN2CCN(C(c3ccccc3)c3ccc(Cl)cc3)CC2)cc1 (configuration not stated) | 4.49% | 
CC(=O)Nc1ccc(NC(=S)NC(=O)c2ccc(C(C)(C)C)cc2)cc1 | -2.15% | 
C[C@H]1O[C@@H](O[C@H]2[C@@H](O)C[C@H](O[C@H]3[C@@H](O)C[C@H](O[C@H]4CC[C@@]5(C)[C@H](CC[C@@H]6[C@@H]5C[C@@H](O)[C@]5(C)[C@@H](C7=CC(=O)OC7)CC[C@]65O)C4)O[C@@H]3C)O[C@@H]2C)C[C@H](O)[C@@H]1O |  | 282 nM (active)
CN(C)CCCSc1ccccc1NC(=O)/C=C/c1ccccc1 | -27.9% | 
